The results in this text go back to PubChem BioAssay (EPA / NIEHS).

Where “and” joins values, the source holds several entries; their conditions need not be identical. Equal entries are not always repeated. Calls of active or inactive are those of the source. The calls were made as follows: active = hit-call score of the fitted dose curve at least 0.9, where 1 is the maximum; inactive = score below 0.9.

Read-out in this experiment: solute carrier (SLC22A1), SLC22A1 (gene 6580)
In words: LTEA_HepaRG_SLC22A1: Life Technologies and Expression Analysis (LTEA) Assay for solute carrier (SLC22A1) using HepaRG (AID 2283524).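 As to AC50: TaqMan qRT-PCR normalized to ACTB GAPDH and POLR2A housekeeping genes.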 Conditions: mRNA level, 48 h; actives raise or lower the signal. The method, then: LTEA_HepaRG is a cell based, multiplexed-readout assay that uses HepaRG, a human liver cell line, with measurements taken at 48 hours after chemical dosing on a 96-well plate.LTEA_HepaRG_SLC22A1 is one of 102 assay component(s) measured in the LTEA HepaRG cell culture assay. It is a marker of NR mediated transport.Data from the assay component LTEA_HepaRG_SLC22A1 was analyzed into 1 endpoint. This assay endpoint, LTEA_HepaRG_SLC22A1, was analyzed with bidirectional fitting relative to DMSO as the negative control and baseline of activity. Using a type of inducible reporter, measures of mRNA induction for gain or loss-of-signal activity can be used to understand regulation of transcription factor activity. To generalize the intended target to other relatable targets, this assay endpoint is annotated to the transporter intended target family, where the subfamily is organic cation transporter.
A total of 1060 chemcials from the ToxCast library were tested in eight-point concentration-response experiments. Cell culture and cytotoxicity assays were conducted at Thermo Fisher Scientific's Custom Services facility (Madison, WI). A single lot of human HepaRG cells (Thermo Fisher Scientific, Frederick, MD) was used for the cell culture experiments. 96-well format collagen type I coated plates of human HepaRG cells were prepared using established methods. Briefly, cryopreserved HepaRG cells were thawed, plated at a density of approximately 100,000 cells/well in HepaRG Thaw, Plate, and General Purpose media (HPRG770, Thermo Fisher Scientific), and incubated for 48 hours. 0.5% DMSO was selected as vehicle control to balance the requisite need of DMSO in HepaRG cultures to maintain differentiation (for example, baseline metabolism, proportions of hepatocytes vs. cholangiocytes), while enabling further hepatic receptor pathway activation (for example, PXR and CAR) in response to chemical exposure. 48 hours after plating, the culture medium was replaced with HepaRG Serum-Free Incudtion Media. Cells were exposed to each test chemical in duplicate and maintained in CO2 incubators for another 48 hours. Chemical plates were thawed to room temperature and 200x concentrations of treatment groups were prepared. 8-point conentration-reponse curves were made with the highest exposure at 100 uM, followed by half-log dilutions, all in 0.5% DMSO. Each test plate contained variouse controls, induction positive controls (1mM phenobarbital), cytotoxicity positive controls ([…] aflatoxin B1), vehicle controls (0.5% DMSO), and total lysis controls (0.5% DMSO). Cell morphology images were taken using an Essen IncuCyte FLR automated microscope, with six 96-well plates imaged in about 24 minutes. Images were captured and exported and JPEG files. Spent culture media was transfered to black-well plates for the LDH assay, and remaining media was sorted at -80 C for later use. Cells were treated with RLT buffer and frozen until shipped for gene expression analysis. Total RNA was isolated from the cell suspension in 75 uL of Buffer RLT (Qiagen, Germantown, MD 20874) by Quintiles/Expression Analysis (Durham, NC) using a custom isolation procedure. Total RNA from each plate well was transferred to a preamplification plate. Fluidigm's 96.96 Dynamic ArrayTM (Fluidigm, Amsterdam, the Netherlands) technology was used for gene expression analyses by quantitative reverse transcription polymerase chain reaction (qRT-PCR, performed by Quintiles/Expression Analysis, Durham, NC)89. Standard TaqManTM Assays (Applied Biosystems/ThermoFisher Scientific, Foster City, CA) were used to assess the expression of 93 genes selected based on their selectivity and sensitivity to important hepatic receptors known to be modulated by environmental chemicals; importance in human hepatocyte functionality; and hepatotoxicity. […]
Take `C=CCOC(Cn1ccnc1)c1ccc(Cl)cc1Cl` (stereo not given): the AC50 (commonly the concentration giving half of the maximal activity seen) is 31.3 µM (active). Consider `CCCCOCCOCCOCc1cc2c(cc1CCC)OCO2`, for which the compound was called inactive. On to `CC(=O)S[C@@H]1CC2=CC(=O)CC[C@]2(C)[C@H]2CC[C@@]3(C)[C@@H](CC[C@@]34CCC(=O)O4)[C@H]12`, for which the AC50 is 55.5 µM (active).

On to `CCOC(=O)COc1cc(-n2ncc(C(F)(F)F)c(C)c2=O)c(F)cc1Cl`, for which the compound was classed as inactive.

In the case of `CSC(=O)c1cccc2nnsc12`, the call was inactive. On the same count and under the same terms, for `COC(=O)c1ccccc1C(=O)O` the value was “inactive”. `CCOC(=O)NCCOc1ccc(Oc2ccccc2)cc1`: the AC50 was 84.9 µM (active). Take `COC(=O)c1ccc(I)cc1S(=O)(=O)NC(=O)Nc1nc(C)nc(OC)n1`: the call was inactive. For `CCC(C)OC(=O)N1CCCCC1CCO` (stereo not given), the call was inactive. With `CCCCC(CC)CN1C(=O)C2C3C=CC(C3)C2C1=O` (stereo not given), the AC50 was 78.3 µM (active).

Consider `CCOC(=O)C(C)Oc1ccc(Oc2nc3ccc(Cl)cc3o2)cc1` (stereo not given), for which the AC50 was 9.92 µM (active). Turning to `S=C([S-])NCCNC(=S)[S-].[Mn+2]`, the AC50 is 2.8 µM (active). `O=C(O)c1ccccc1`: the result was inactive. On the same count and under the same terms, the same measure for `CC1(C)C(C=C(Cl)Cl)C1C(=O)OCc1cccc(Oc2ccccc2)c1` (stereo not given): “inactive”. As to `CCOC(=O)C(C)Oc1ccc(Oc2cnc3cc(Cl)ccc3n2)cc1` (stereo not given), the AC50 was 17.2 µM (active). As to `CCCCOC(=O)[C@@H](C)Oc1ccc(Oc2ccc(C(F)(F)F)cn2)cc1`, the result was inactive. For `C[C@]12C[C@H](O)[C@H]3[C@@H](CCC4=CC(=O)CC[C@@]43C)[C@@H]1CC[C@@H]2C(=O)CO`, the compound was called inactive.

For the compound `C#C[C@]1(O)CC[C@H]2[C@@H]3CCC4=CC(=O)CC[C@@H]4[C@H]3CC[C@@]21CC`, the call was inactive. Still for that read-out and setting: for `CCOC(=O)c1ccc(O)cc1` the value was “inactive”; for `c1ccc2[nH]c(-c3cscn3)nc2c1`, “inactive”. For `Cc1nn(C)c(Oc2ccccc2)c1C=NOCc1ccc(C(=O)OC(C)(C)C)cc1`, the AC50 was 12.3 µM (active). Take `c1ccc(Nc2ccccc2)cc1`: the outcome was inactive.

On to `C[C@]12CC[C@@H]3c4ccc(O)cc4C[C@@H](CCCCCCCCCS(=O)CCCC(F)(F)C(F)(F)F)[C@H]3[C@@H]1CC[C@@H]2O` (stereo not given in full), for which the AC50 was 14.5 µM (active). Regarding `CC(C)(c1ccc(O)cc1)c1ccc(O)cc1`, the outcome was inactive. As for `CCCN(CCC)c1c([N+](=O)[O-])cc(C(F)(F)F)c(N)c1[N+](=O)[O-]`, the AC50 is 27.2 µM (active). The same measure, in the same setting: for `S=C(S)NCCNC(=S)S.[Mn+2].[S-]C([S-])=NCCN=C([S-])[S-].[Zn+2]` the value was 985 nM (active) and 1.14 µM (active) and 908 nM (active). Take `O=C(Nc1ccc([N+](=O)[O-])cc1Cl)c1cc(Cl)ccc1O`: the AC50 is 5.5 µM (active). For the compound `COCCO`, the compound was classed as inactive.

Consider `CCNc1nc(N)nc(Cl)n1`, for which the compound was called inactive. On the same count and under the same terms, the same measure for `CCCOC(=O)c1ccc(C(=O)OCCC)nc1`: “inactive”. For `CC(=O)[C@H]1CC[C@H]2[C@@H]3CCC4=CC(=O)CC[C@]4(C)[C@H]3CC[C@]12C`, the AC50 was 38.2 µM (active). As to `O=C(O)C1(C(=O)Nc2ccc(Cl)cc2Cl)CC1`, the AC50 was 74.3 µM (active). Same read-out and setting: for `N[C@@H](Cc1cc(I)c(Oc2ccc(O)c(I)c2)c(I)c1)C(=O)O` the value was 65.7 µM (active). On to `C#CCOC(=O)[C@@H](C)Oc1ccc(Oc2ncc(Cl)cc2F)cc1`, for which the outcome was inactive. For `CN(C)C(=O)Nc1ccc(Cl)c(Cl)c1`, the AC50 is 51.5 µM (active). Same read-out and setting: the same measure for `Oc1ccc(C(c2ccc(O)cc2)C(Cl)(Cl)Cl)cc1`: 92.3 µM (active).

Consider `COc1c(Cl)ccc(Cl)c1C(=O)O`, for which the compound was classed as inactive. Same read-out and setting: the same measure for `CCCCOC(=O)C(C)Oc1ccc(Oc2ccc(C(F)(F)F)cn2)cc1` (stereo not given): “inactive”. Still for that read-out and setting: the same measure for `OB(O)O`: “inactive”. With `COC(=O)CSc1cc(N=c2sc(=O)n3n2CCCC3)c(F)cc1Cl`, the outcome was inactive.
